This is part of a sample that, as a whole, favours compounds with a hit. Of some 83,000 tested, about 20% had one in any assay.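 Results are percent growth after 48 hours of single-concentration exposure. 100 means growth as in untreated cells, lower positive values show inhibition; negative values down to -100 show cell death.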 Values without a mark were called inactive. Activity calls are given as the source filed them. How the source made its calls: active means growth percent below 10; inactive means the rest.

Holding throughout (test): NCI-60 one-dose screen, 48 h (100 = growth as untreated, 0 = no growth, -100 = all killed)
The test system of one assay is NCI-H226 lung. The note with it: 10 µM.
Another assay concerns HOP-62 NSCLC. The note with it: 10 µM.
A further assay has as its system NCI-H460 lung. To be noted: 10 µM.
In another assay the test system is A549/ATCC NSCLC. The note with it: 10 µM.
A further assay has as its system DU-145 prostate. To be noted: 10 µM.
Another assay has as its system SF-268 CNS. The note with it: 10 µM.
A further assay has as its system SF-295 CNS. To be noted: 10 µM.
The test system of the next assay is SF-539 CNS. The note with it: 10 µM.
Another assay concerns UACC-257 melanoma. The note with it: 10 µM.
Another assay has as its system M14 melanoma. To be noted: 10 µM.
For the next assay, the system named is HCT-15 colon. To be noted: 10 µM.
A further assay concerns HT29 colon. The note with it: 10 µM.
The subject of the next assay is SNB-75 CNS. To be noted: 10 µM.
The subject of the next assay is SNB-19 CNS. The note with it: 10 µM.
Another assay relates to U251 CNS. To be noted: 10 µM.
The next assay concerns SK-MEL-5 melanoma. To be noted: 10 µM.
In the next assay the test system is UACC-62 melanoma. The note with it: 10 µM.
A further assay relates to SK-MEL-28 melanoma. To be noted: 10 µM.
Another assay concerns SK-MEL-2 melanoma. The note with it: 10 µM.
For another assay, the system named is HL-60(TB) leukemia. The note with it: 10 µM unless noted.

For `O=C(/C=C/c1ccco1)c1nc2ccccc2n1Cc1ccc(Br)cc1`, the growth is 48.2% with NCI-H226 lung; 57% in the assay on HOP-62 NSCLC; 32.4% with NCI-H460 lung; 47.3% in the assay on A549/ATCC NSCLC; 28.1% in the assay with DU-145 prostate; 45.4% with SF-268 CNS. The growth with SF-295 CNS was 53.5%; in the assay on SF-539 CNS it was 26.7%; in the assay with UACC-257 melanoma it was 36.9%; in the assay with M14 melanoma it was 26.2%; with HCT-15 colon, 9.97% (active); in the assay on HT29 colon it was 29.3%. In addition, the growth with SNB-75 CNS was 33.6%; in the assay with SNB-19 CNS it was 54.4%; with U251 CNS, 18.2%; in the assay with SK-MEL-5 melanoma it was 57.5%; with UACC-62 melanoma it was 28.7%; in the assay on SK-MEL-28 melanoma it was 56.2%. For the same compound, the growth is 46.2% with SK-MEL-2 melanoma and 16% with HL-60(TB) leukemia.
On to `COC(=O)c1ccc(-n2cc(CCCN(CCNc3ccnc4cc(Cl)ccc34)C(=O)CCC(=O)O[C@@H]3O[C@@H]4OC5(C)CC[C@H]6[C@H](C)CC[C@@H]([C@H]3C)[C@@]46OO5)nn2)cc1`, for which the growth was 48.4% in the assay on NCI-H226 lung; 64.5% with HOP-62 NSCLC; 52.1% in the assay on NCI-H460 lung; 44.4% in the assay with A549/ATCC NSCLC; 59.8% with DU-145 prostate; 59.2% in the assay with SF-268 CNS. Besides, the growth in the assay with SF-295 CNS was 43.8%; in the assay on SF-539 CNS it was 39%; in the assay on UACC-257 melanoma it was 35%; in the assay on M14 melanoma, 47.1%; in the assay with HCT-15 colon, -4.92% (active); with HT29 colon it was 5.91% (active). The growth in the assay with SNB-75 CNS was 67.3%; with SNB-19 CNS, 63.7%; in the assay on U251 CNS, 53.3%; with SK-MEL-5 melanoma, -70.1% (active); in the assay on UACC-62 melanoma it was 36.8%; in the assay on SK-MEL-28 melanoma it was 16.3%. In addition, the growth in the assay with SK-MEL-2 melanoma was 29.4%; in the assay on HL-60(TB) leukemia, -30.7% (active).
In the case of `CC(=C\C(=O)Oc1ccc2c3c1OC1C(O)CCC4(O)C(C2)N(CC2CCC2)CCC314)/C=C1\CCCc2ccccc21` (stereo not given), the growth is 56.3% in the assay on NCI-H226 lung; 85.6% in the assay with HOP-62 NSCLC; 12.1% in the assay on NCI-H460 lung; 48.9% in the assay with A549/ATCC NSCLC; 82.1% with DU-145 prostate; 73.5% in the assay with SF-268 CNS. In addition, the growth with SF-295 CNS was 63.2%; with SF-539 CNS it was 67.8%; in the assay with UACC-257 melanoma, -36.8% (active); in the assay with M14 melanoma, -51.4% (active); with HCT-15 colon, 7.2% (active); with HT29 colon it was 8.3% (active). In addition, the growth in the assay on SNB-75 CNS was 59.8%; with SNB-19 CNS, 70.5%; with U251 CNS it was 47.4%; with SK-MEL-5 melanoma, 45.5%; in the assay with UACC-62 melanoma, -16.4% (active); with SK-MEL-28 melanoma, 17.1%. For the same compound, the figures for the growth in the assay on SK-MEL-2 melanoma and in the assay with HL-60(TB) leukemia were 84.3% and 17.9%, respectively.
As for `C[C@H]1[C@H](OC(=O)CCC(=O)Nc2cnccn2)O[C@@H]2OC3(C)CC[C@H]4[C@H](C)CC[C@@H]1[C@@]24OO3`, the growth in the assay on NCI-H226 lung is 74.8%; in the assay on HOP-62 NSCLC it was 53.6%; with NCI-H460 lung, 29.6%; in the assay with A549/ATCC NSCLC, 62.6%; with DU-145 prostate, 77.7%; in the assay on SF-268 CNS, 56.3%. Further, the growth with SF-295 CNS was 41.7%; in the assay with SF-539 CNS it was 33.2%; in the assay with UACC-257 melanoma, 56.1%; in the assay on M14 melanoma, 35.9%; in the assay with HCT-15 colon, 12%; in the assay on HT29 colon, 27.3%. For the same compound, the growth is 72.6% in the assay with SNB-75 CNS; 56.3% in the assay on SNB-19 CNS; 42.6% in the assay on U251 CNS; 26.9% with SK-MEL-5 melanoma; 26.3% with UACC-62 melanoma; 39.7% with SK-MEL-28 melanoma. Besides, the values for the growth in the assay on SK-MEL-2 melanoma and in the assay on HL-60(TB) leukemia were 31.2% and 0.224% (active), respectively.
In the case of `O=C(/C=C/c1ccccc1Cl)c1nc2ccccc2n1Cc1ccc(F)cc1`, the growth in the assay on NCI-H226 lung was -75.1% (active); in the assay on HOP-62 NSCLC, -77.5% (active); with NCI-H460 lung it was -54.6% (active); in the assay with A549/ATCC NSCLC, -44.3% (active); in the assay with DU-145 prostate, -34.8% (active); with SF-268 CNS it was -2.61% (active). Moreover, the growth in the assay with SF-295 CNS is -86.8% (active); in the assay with SF-539 CNS, -94.4% (active); in the assay on UACC-257 melanoma, -61.1% (active); in the assay with M14 melanoma, -79.4% (active); in the assay with HCT-15 colon it was -83.1% (active); in the assay with HT29 colon, -85.6% (active). In addition, the growth was 6.88% (active) in the assay on SNB-75 CNS; -79.2% (active) in the assay with SNB-19 CNS; -87.5% (active) in the assay with U251 CNS; -86.5% (active) with SK-MEL-5 melanoma; -93.2% (active) with UACC-62 melanoma; -86.2% (active) with SK-MEL-28 melanoma. For the same compound, the values for the growth in the assay on SK-MEL-2 melanoma and with HL-60(TB) leukemia were -68.5% (active) and -38.4% (active), respectively.
In the case of `COC(=O)C[C@](O)(CCC(C)C)C(=O)O[C@@H]1C(OC)=C[C@]23CCCN2CCc2cc4c(cc2[C@H]13)OCO4`, the growth in the assay on NCI-H226 lung is -55.1% (active); in the assay on HOP-62 NSCLC it was -50.4% (active); in the assay on NCI-H460 lung, -20.6% (active); in the assay with A549/ATCC NSCLC, -27.1% (active); in the assay on DU-145 prostate it was -26.7% (active); in the assay with SF-268 CNS, -21.3% (active). For the same compound, the growth in the assay with SF-295 CNS was -35.5% (active); with SF-539 CNS it was -77.1% (active); in the assay with UACC-257 melanoma, -66.7% (active); in the assay on M14 melanoma, -89% (active); in the assay on HCT-15 colon, -32.9% (active); with HT29 colon it was -62.1% (active). Also, the growth in the assay on SNB-75 CNS is -32.9% (active); with SNB-19 CNS, -16.9% (active); in the assay with U251 CNS it was -27.3% (active); in the assay with SK-MEL-5 melanoma, -95.4% (active); in the assay on UACC-62 melanoma it was -92.5% (active); in the assay on SK-MEL-28 melanoma, -68.8% (active). Further, the growth with SK-MEL-2 melanoma was -85.9% (active); in the assay on HL-60(TB) leukemia, -31% (active).
Consider `C=CC[Se]C(=O)c1cncc(C(=O)[Se]CC=C)c1`, for which the growth in the assay on NCI-H226 lung is -24.6% (active); in the assay on HOP-62 NSCLC, -60.6% (active); with NCI-H460 lung, -14% (active); in the assay with A549/ATCC NSCLC it was 7.53% (active); with DU-145 prostate, 5.92% (active); with SF-268 CNS it was 7.42% (active). In addition, the growth is -55.8% (active) in the assay on SF-295 CNS; -99.9% (active) in the assay with SF-539 CNS; -75% (active) in the assay with UACC-257 melanoma; -86.7% (active) with M14 melanoma; -37.4% (active) with HCT-15 colon; -14.4% (active) with HT29 colon. Moreover, the growth is -61.4% (active) with SNB-75 CNS; -97.5% (active) with SNB-19 CNS; -72.9% (active) in the assay on U251 CNS; -36.3% (active) in the assay with SK-MEL-5 melanoma; -62.3% (active) with UACC-62 melanoma; -39% (active) in the assay with SK-MEL-28 melanoma. Moreover, the growth in the assay with SK-MEL-2 melanoma was -54.1% (active); in the assay on HL-60(TB) leukemia, -26.2% (active).
Turning to `COCCOCCOCCOc1ccc(-n2cc(CCCN(CCNc3ccnc4cc(Cl)ccc34)C(=O)CCC(=O)O[C@@H]3O[C@@H]4OC5(C)CC[C@H]6[C@H](C)CC[C@@H]([C@H]3C)[C@@]46OO5)nn2)cc1`, the growth was 53.5% with NCI-H226 lung; 61.2% with HOP-62 NSCLC; 52% in the assay on NCI-H460 lung; 46.1% in the assay on A549/ATCC NSCLC; 62% with DU-145 prostate; 56.9% in the assay with SF-268 CNS. In addition, the growth is 40.5% in the assay with SF-295 CNS; 47.4% in the assay with SF-539 CNS; 13.1% with UACC-257 melanoma; 34.8% in the assay with M14 melanoma; 14.2% with HCT-15 colon; 20.6% in the assay on HT29 colon. The growth with SNB-75 CNS is 57.6%; with SNB-19 CNS, 56.3%; in the assay on U251 CNS it was 46%; in the assay with SK-MEL-5 melanoma it was -16.4% (active); in the assay on UACC-62 melanoma, 37%; in the assay with SK-MEL-28 melanoma, 53.1%. Also, the growth in the assay with SK-MEL-2 melanoma is 47.9%; with HL-60(TB) leukemia, -27.5% (active).

For the origin of these results see PubChem BioAssay (NCI).
